Laboratory results taken from PubChem BioAssay.
Activity calls are given as the source filed them.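 Rule for the calls: active = luciferase signal above three times the same-plate solvent-only control wells; inactive = the rest.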

The compounds below were run against Mitogen-activated protein kinase 7 (Homo sapiens) (UniProt Q13164) (assay: Gal4-ERK5 driven luciferase induction – cell-based, HTS, primary screen (AID 1508626;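 note: luciferase driven by Gal4-ERK5 fusion binding five Gal4 sites before minimal TATA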)). Conditions: HeLa Gal4-ERK5 transactivation, 18 h, at 5 µM, active compounds read high.
Sequence of Mitogen-activated protein kinase 7 (Homo sapiens) (Q13164 whole entry, looked up, the tested form may be a part): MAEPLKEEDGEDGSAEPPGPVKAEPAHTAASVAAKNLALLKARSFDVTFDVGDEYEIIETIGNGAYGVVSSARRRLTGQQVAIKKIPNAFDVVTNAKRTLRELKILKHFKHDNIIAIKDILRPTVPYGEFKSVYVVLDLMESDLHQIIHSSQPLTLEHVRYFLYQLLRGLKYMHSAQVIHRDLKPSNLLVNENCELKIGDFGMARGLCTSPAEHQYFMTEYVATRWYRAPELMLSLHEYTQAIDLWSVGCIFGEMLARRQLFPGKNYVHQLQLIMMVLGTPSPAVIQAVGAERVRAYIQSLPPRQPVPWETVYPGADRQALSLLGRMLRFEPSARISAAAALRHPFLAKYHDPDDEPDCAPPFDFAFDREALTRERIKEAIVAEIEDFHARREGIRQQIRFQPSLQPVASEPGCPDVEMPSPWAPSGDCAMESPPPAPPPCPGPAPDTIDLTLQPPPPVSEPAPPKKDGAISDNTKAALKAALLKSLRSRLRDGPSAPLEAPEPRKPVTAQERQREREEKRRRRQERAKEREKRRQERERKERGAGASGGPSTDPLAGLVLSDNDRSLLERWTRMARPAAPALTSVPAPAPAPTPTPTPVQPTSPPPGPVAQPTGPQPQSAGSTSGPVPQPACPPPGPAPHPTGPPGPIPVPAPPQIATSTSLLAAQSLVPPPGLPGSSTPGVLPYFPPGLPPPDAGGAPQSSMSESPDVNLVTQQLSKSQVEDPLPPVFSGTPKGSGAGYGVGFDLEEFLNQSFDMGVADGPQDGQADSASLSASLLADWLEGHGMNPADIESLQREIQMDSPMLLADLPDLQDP

Compound	luciferase signal
COc1cc([C@@H]2c3cc4c(cc3[C@H](O)[C@H]3COC(=O)[C@@H]23)OCO4)cc(OC)c1OC	76 AU (inactive)
COc1ccc([C@@H]2CC(=O)c3c(O)cc(O[C@@H]4O[C@H](CO[C@@H]5O[C@@H](C)[C@H](O)[C@@H](O)[C@H]5O)[C@@H](O)[C@H](O)[C@H]4O)cc3O2)cc1O	88 AU (inactive)
C[C@H]1O[C@@H](O[C@H]2[C@@H](O)C[C@H](O[C@H]3[C@@H](O)C[C@H](O[C@H]4CC[C@@]5(C)[C@H](CC[C@@H]6[C@@H]5C[C@@H](O)[C@]5(C)[C@@H](C7=CC(=O)OC7)CC[C@]65O)C4)O[C@@H]3C)O[C@@H]2C)C[C@H](O)[C@@H]1O	24 AU (inactive)
CCC[C@@H]1C[C@@H](C(=O)N[C@@H]([C@H]2O[C@H](SC)[C@H](O)[C@@H](O)[C@H]2O)[C@@H](C)O)N(C)C1	64 AU (inactive)
COc1c(O)cc2c(c1O)[C@@H]1O[C@H](CO)[C@@H](O)[C@H](O)[C@H]1OC2=O	48 AU (inactive)
O=C(O)c1c2ccccc2cc2ccccc12	56 AU (inactive)
C=C1CC[C@@H]2[C@](C)(CO)[C@H](O)CC[C@@]2(C)[C@@H]1C/C=C1/C(=O)OC[C@H]1O	176 AU (active)
CN[C@H](CC(C)C)C(=O)N[C@H]1C(=O)N[C@@H](CC(N)=O)C(=O)N[C@H]2C(=O)N[C@H]3C(=O)N[C@H](C(=O)N[C@H](C(=O)O)c4cc(O)cc(O)c4-c4cc3ccc4O)[C@H](O)c3ccc(c(Cl)c3)Oc3cc2cc(c3O[C@@H]2O[C@H](CO)[C@@H](O)[C@H](O)[C@H]2O[C@H]2C[C@](C)(N)[C@H](O)[C@H](C)O2)Oc2ccc(cc2Cl)[C@H]1O	68 AU (inactive)
C=C(C)[C@@H]1CC[C@]2(C(=O)O)CC[C@]3(C)[C@H](CC[C@@H]4[C@@]5(C)CC[C@H](O)C(C)(C)[C@@H]5CC[C@]43C)[C@@H]12	64 AU (inactive)
C[C@@H]1[C@H](O)[C@@H](C)/C=C/C=C/C=C/C=C/C=C/C=C/C=C/[C@H](O[C@@H]2O[C@H](C)[C@@H](O)[C@H](N)[C@@H]2O)C[C@@H]2O[C@](O)(C[C@@H](O)C[C@@H](O)[C@H](O)CC[C@@H](O)C[C@@H](O)CC(=O)O[C@H]1C)C[C@H](O)[C@H]2C(=O)O	92 AU (inactive)
COc1ccc(-c2cc(=O)c3c(O)cc(O[C@@H]4O[C@H](CO[C@@H]5O[C@@H](C)[C@H](O)[C@@H](O)[C@H]5O)[C@@H](O)[C@H](O)[C@H]4O)cc3o2)cc1O	80 AU (inactive)
CC(C)(O)CC[C@@H](O)[C@](C)(O)[C@H]1CC[C@@]2(O)C3=CC(=O)[C@@H]4C[C@@H](O)[C@@H](O)C[C@]4(C)[C@H]3CC[C@]12C	60 AU (inactive)
O=C(O)C1=CCCNC1	48 AU (inactive)
Nc1ccn([C@@H]2O[C@H](CO)[C@@H](O)[C@H]2O)c(=O)n1	60 AU (inactive)
COc1cc([C@@H]2c3cc4c(cc3[C@@H](O[C@@H]3O[C@@H]5CO[C@@H](c6cccs6)O[C@H]5[C@H](O)[C@H]3O)[C@H]3COC(=O)[C@H]23)OCO4)cc(OC)c1O	72 AU (inactive)
COc1cc(NS(C)(=O)=O)ccc1Nc1c2ccccc2nc2ccccc12	52 AU (inactive)
CC(C)(S)[C@@H](N)C(=O)O	48 AU (inactive)
C[C@H](CCC(=O)O)[C@H]1CC[C@H]2[C@@H]3[C@H](O)C[C@@H]4C[C@H](O)CC[C@]4(C)[C@H]3CC[C@]12C	112 AU (inactive)
CCC(=O)NCC[C@@H]1CCc2ccc3c(c21)CCO3	72 AU (inactive)
CCC[C@@H]1C[C@@H](C(=O)N[C@@H]([C@H]2O[C@H](SC)[C@H](O)[C@@H](O)[C@H]2O)[C@H](C)Cl)N(C)C1	136 AU (inactive)
O=C1c2c(O)cccc2[C@H]([C@@H]2O[C@H](CO)[C@@H](O)[C@H](O)[C@H]2O)c2cc(CO)cc(O)c21	44 AU (inactive)
O=C(/C=C/c1ccc(O)c(O)c1)O[C@H](Cc1ccc(O)c(O)c1)C(=O)O	44 AU (inactive)
CC(=O)[C@H]1CC[C@H]2[C@@H]3CCC4=CC(=O)CC[C@]4(C)[C@H]3CC[C@]12C	28 AU (inactive)
N=c1ccn2c(n1)O[C@H]1[C@H](O)[C@@H](CO)O[C@H]12	44 AU (inactive)
